Pf Dd2 growth – inhibitors of Plasmodium falciparum Dd2 growth; P. falciparum Dd2 growth, SYBR Green, 72 h; Potency, µM (highest dose often 28.9 µM), for the others: at the top dose activity, negative = inhibition, actives largely listed as inhibitors; 120,000 compounds, 4.3% hits; AID 1347417; active = well fitted inhibition curve with a large enough effect;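 also: plate controls were DMSO vehicle for no effect and reference drug for full effect; nearly all actives have a fitted effect of over 65% in size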
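Infected erythrocytes (Dd2, 0.3% parasitemia, 2.5% hematocrit final) are added to compound in RPMI-1640/Albumax II medium, grown 72 h at 37C in low oxygen, then lysed with saponin/Triton-X containing SYBR Green and read by fluorescence.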
* = called active by the depositor; i = inactive; [ ] = dose if it differs, or a comment. The full list was thinned out, with hits kept by preference. Potency is read from the fitted curve at half-maximal effect.

SMILES | Pf Dd2 growth
Cc1cccc(C)c1OCCCCn1c(C2CC(=O)N(c3ccc(F)cc3)C2)nc2ccccc21 (stereo not given) | i
CC(C)c1nc2c(c(-c3ccc(Cl)cc3)n1)CCN(CC1CC1)CC2 | -18%
O=C(c1cccc(-n2cnnc2)c1)N1CCOC(c2ccc(F)cc2)C1 (stereo not given) | -4%
O=c1n(-c2ccc(C(F)(F)F)cc2)nc2n1CCN(Cc1ccsc1)C2 | -21%
CC(=O)NC1(C)CCN(Cc2cnc(-c3ccccc3OCc3ccccc3)s2)CC1 | 11µM*
Cc1cn2nnc(C(=O)NCc3ccncc3)c2c(=O)[nH]1 | 57%
Cc1ccc(C)c(C(=O)NCc2nnc3cc(-c4nc(C(C)C)no4)ccn23)c1 | i
CCN(C(=O)Cn1c(SCC(=O)Nc2ccc(OC)cc2)nc2ccccc21)c1cccc(C)c1 | 10µM*
CN(C)c1ccc(CN2CCNc3cc(Nc4ccccc4)ncc3C2)cc1 | 5.6µM*
CNC(=O)c1ccc2c(c1)OCCN(c1ccccc1)C2 | i
CN1C[C@H](C(=O)Nc2nccs2)C[C@H]1c1cccc(C(F)(F)F)c1 | 2.8µM*
O=C(CSc1n[nH]c(-c2ccccc2)n1)N1CCN(c2ccc(F)cc2)CC1 | 5%
COCc1cn(C[C@H]2C[C@@H](NC(=O)c3cc(C)n(C)n3)[C@H](O)[C@@H]2O)nn1 | 21%
COc1cccc(CNC(=O)c2nnn3cc(C)[nH]c(=O)c23)c1 | -20%
COc1ccc(-n2nc(C3CCCN(C(=O)Cc4ccc(F)cc4)C3)[nH]c2=O)cc1 (stereo not given) | i
COc1ccccc1CNC(=O)Cc1csc2nc(-c3ccccc3)cn12 | -20%
Cn1c(Cn2cccn2)nnc1C1CCCN(C(=O)c2cccc(F)c2)C1 (stereo not given) | 6%
O=C(C[C@@H]1CCNC[C@@H]1Cc1cc(-c2ccc(F)cc2)on1)NCc1ccc(F)cc1 | i
CN(C)Cc1nnc(C2CC(NC(=O)c3ccccc3-c3ncn[nH]3)C2)n1C (stereo not given) | -4%
CN(Cc1ccc(OC(F)(F)F)cc1)Cc1ccccc1C(F)(F)F | -18%
Cn1nc2n(c1=O)CCC(NC(=O)c1c(F)cccc1Cl)CC2 (stereo not given) | 9%
O=C(c1ccccc1F)N1CCC(O)(c2csc(CN3CCc4ccccc4C3)n2)CC1 | 3.2µM*
CC(C)CN1C(=O)c2cccn2CC1C(=O)NCCCN1CCN(C)CC1 (stereo not given) | 17%
N#Cc1cccc(C(=O)Nc2ccc([C@@H](O)[C@H]3COCC(=O)N3Cc3ccc(F)cc3)cc2)c1 | -18%
O=C(C1CCOCC1)N1CCC(Oc2cccnc2)C1 (stereo not given) | 13%
SMILES | Pf Dd2 growth
CC(C)c1ccc(-c2noc(SCC(=O)N3CCN(c4ccc(F)cc4)CC3)n2)cc1 | 0.45µM*
CCOC(=O)c1ccc(N2C(=O)c3n[nH]c(-c4cccs4)c3C2c2ccc(C(C)C)cc2)cc1 (stereo not given) | -2%
COc1ccc(Nc2cc3c(cn2)NCCN(Cc2ccccc2)C3)cn1 | i
Cc1ccc(CN2C(=O)NC3(CCN(C(=O)c4cccc(Cl)c4)C3)C2=O)cc1 (stereo not given) | i
CCCNC(=O)N(C1CCOCC1)C1CCN(C(=O)c2ccc(OC)nc2)CC1 | 21%
O=C(Cn1cnc2onc(-c3ccc(Cl)cc3)c2c1=O)Nc1ccc(F)cc1 | -22%
CC(=O)N(Cc1cccnc1)c1nc2c(C)c(C)ccc2s1 | i
COc1ccc(-n2nc(C3CCN(CCC(C)C)CC3)[nH]c2=O)cc1 | -8%
NCc1cccc(-c2cccc(C(F)(F)F)c2)c1 | 11µM*
Cc1ccc2oc(=O)n(CCC(=O)NC3CCCN(c4ncccn4)C3)c2c1 (stereo not given) | -15%
CCCCn1cc(S(=O)(=O)c2ccc(OC)cc2)c(=O)c2cc(F)c(N3CCOCC3)cc21 | 11µM*
Cn1cnc(S(=O)(=O)N2CC(N(CC3CC3)C3CCOCC3)C2)c1 | -6%
COc1ccc(NC(=O)c2ccc3c(c2)C(O)CCCCCN3C)cn1 (stereo not given) | -40%
CCCNC(=O)C1COC2(CCN(C(=O)c3ccc(OC)cc3)CC2)N1C(=O)c1ccc(F)cc1 (stereo not given) | -21%
CC(=O)N1Cc2ccccc2CC2(CCN(CC3CCNC3)CC2)C1 (stereo not given) | 13%
COc1ccc(Cl)cc1NC(=O)CCC1CCCN(C(=O)CCc2scnc2C)C1 (stereo not given) | -23%
CCOc1cccc(-c2noc(-c3nnn4c3COC(c3ccc(OC)cc3)C4)n2)c1 (stereo not given) | -4%
COc1cc(NC(=O)O[C@@H]2CC[C@]3(C)C(CC[C@@H](O)[C@H]3CC(=O)N3CCCC3)[C@]2(C)CO)cc(OC)c1 (stereo not given in full) | -14%
Cc1cc(Cn2cc3c4c(cccc42)[C@H](CC(C)C)N[C@H](C(=O)NCCN2CCOCC2)C3)no1 | -6%
O=C1CCC2(CNC(=O)c3cccnc3)CCCC=C2N1 (stereo not given) | -20%
Cn1nc(C2CCN(C(=O)c3nccc4ccccc34)CC2)c2c1CCOC2 | 63%[5.79 µM]
CCNC(=O)N1CCC(c2noc(-c3ccncc3)n2)C1 (stereo not given) | 15%[5.79 µM]
CNC(=O)c1ccc(CSc2nc3cccnc3n2Cc2cccc(F)c2)cc1 | -21%
O=C(c1ccccc1)N1CCCC(c2nn[nH]n2)C1 (stereo not given) | 50%
COc1ccc(CNC(=O)Cn2c(C)cc3nc4n(c(=O)c32)CCCCC4)cc1OC | i
SMILES | Pf Dd2 growth
O=C(COc1ccccc1)N[C@@H]1C[C@H](Cn2cc(C3CC3)nn2)[C@@H](O)[C@H]1O | -7%[44.1 µM]
Oc1ccccc1-c1nc2cnccn2c1Nc1ccc(Cl)cc1 | 2.5µM*
O=C(C1CCOCC1)N1CCCC(CCc2ccccc2C(F)(F)F)C1 (stereo not given) | -10%
Cc1ccccc1Cn1c2ccccc2c2cnn(CC(=O)NCCc3ccc(Cl)cc3)c(=O)c21 | 18%
CCN1C(=O)Cc2cc(C(=O)NCc3ccc(F)cc3)ccc21 | i
COc1ccc(S(=O)(=O)NC[C@@H]2C=C(C)[C@H](CC(=O)NCc3ccc(C#N)cc3)C[C@H]2C(C)C)cc1 | -4%
O=Cc1cccc(-c2ccc(F)cc2F)c1 | -11%[44.1 µM]
COCCNC(=O)C[C@@H]1C[C@@H](C(C)C)[C@H](CNC(=O)C2CC2)C=C1C | 8.9µM*
CCC1(O)CCCN(C(=O)c2cc(COc3ccccc3OC)[nH]n2)C1 (stereo not given) | -5%
O=C1COc2ccc(-c3ccoc3)nc2CN1Cc1ccc(C(F)(F)F)cc1 | 13µM*
CCOCc1nc(C2CCCN(C(=O)c3ccco3)C2)no1 (stereo not given) | i
CC(C)(C)C(=O)N1CCC(OC2CCN(Cc3ccccc3)CC2)CC1 | -1%
Cc1ccc(C(=O)N2CCC3(CC2)C(=O)NCN3Cc2ccc(Cl)cc2)cc1 | 13%
COc1cccc(NC(=O)N[C@H]2C[C@@H](C(=O)N(C)CC(N)=O)N(C(=O)c3cnccn3)C2)c1 | -27%
CC(C)C[C@H]1NC(=O)[C@@H]2C[C@@H](n3nnc(C(N)=O)c3C(N)=O)CCN2C1=O | 31%[44.1 µM]
COc1ccc2c(c1)c(CN1CCC3(CC1)CC(O)CCO3)cn2C (stereo not given) | -2%
COc1ccc(OCC(=O)Nc2c(C(=O)N3CCN(c4ccccc4)CC3)oc3ccccc23)cc1 | 11µM*
Cc1nn(C)c(C)c1C(=O)N1CCCC(c2ccc(C(=O)O)cc2)C1 (stereo not given) | 3%
